Screens as filed in PubChem.
Shown are actives, neighbours in structure and some others; about 2.3% of the full set was active somewhere.
Abeta yeast res: A-beta toxicity reversal in yeast | yeast expressing A-beta42, growth rescue, OD600, 48 h; response scale: 0% DMSO, 100% iron-clioquinol control | Potency, µM (titrated, usually from 46.1 µM), usual class: activators | 0.063% of 410,000 active; further: potency means the concentration at half of the fitted maximal effect; nearly all actives have a fitted effect of over 55% in size
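Yeast A-beta toxicity model in growth medium with pinned compounds, 48 h at 30 C; growth read as absorbance at 600 nm. Normalized to FeCl3/clioquinol equimolar mix (positive) and DMSO (negative).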
MmCpn inh: inhibitors of Methanococcus maripaludis chaperonin TRiC (MmCpn); Potency, µM (highest dose often 76.9 µM), without a hit: top-dose activity, negative = inhibition, most hits filed as inhibitors; AID 504842; 0.031% of 330,000 active; purified Mm-Cpn ATPase, ADP Transcreener TR-FRET; further: potency means the concentration at half of the fitted maximal effect; on the % scale 0 is the no-effect control and ±100 the full control effect; nearly all actives have a fitted effect of over 80% in size
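ATPase read-out: TR-FRET ADP immunoassay (anti-ADP Eu cryptate vs ADP-d2), ex 320 nm, em 590/665 nm; signal drops as ADP forms. Enzyme 25 nM, ATP 10 uM, 30 min at 37°C after 10 min compound preincubation.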
TDP43 rescue: rescues yeast growth from TDP-43 toxicity; Potency, µM (highest dose often 46.1 µM), for the others: at the highest dose growth rescue (activation), actives largely listed as activators; 1.8% of 410,000 active; TDP-43 expressing yeast growth rescue, BacTiter-Glo, 24 h; further: potency means the concentration at half of the fitted maximal effect; % of control where 0% means no effect; nearly all actives have a fitted effect of over 50% in size
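Luminescence from BacTiter-Glo reports growth of TDP-43-expressing yeast after 24 hr at 30 deg C with compound. Cells were raffinose-pregrown to mid-log, then seeded in galactose medium at OD600=0.02.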
aSyn rescue: alpha-synuclein toxicity inhibition in yeast; Yeast expressing alpha-synuclein, growth rescue, BacTiter-Glo, 24 h; Potency, µM (titrated, usually from 46.1 µM), for the others: at the top dose growth rescue (activation), actives largely listed as activators; 0.14% of 370,000 active; AID 652106; further: potency means the concentration at half of the fitted maximal effect; % of control where 0% means no effect; nearly all actives have a fitted effect of over 65% in size
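Galactose-induced alpha-syn yeast (OD600=0.02, raffinose-pregrown) + pinned cpd, 24 hr, 30 deg C; growth by BacTiter-Glo luminescence. Growth restoration scores as activation.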
FUS suppressor: rescues growth of FUS-expressing yeast | S. cerevisiae FUS-expressing, growth rescue, OD600, 24 h | Potency, µM (series often up to 76.6 µM), usual class: activators | 0.24% of 390,000 active | AID 1347120;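 further: potency means the concentration at half of the fitted maximal effect; plate controls were DMSO vehicle for no effect and reference control for full effect; nearly all actives have a fitted effect of over 55% in size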
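Restored growth of FUS-toxic S. cerevisiae, read as 600 nm absorbance after 24 h at 30C in galactose medium (starting OD 0.005). Controls CP55940 and DMSO.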
CCT modulator: modulators of cytosolic chaperonin (CCT/TRiC) activity; activity change, % (no concentration beside the values), hits read low; 0.3% of 360,000 active; AID 651819; purified chaperonin ATPase assay, HTRF ADP detection, 30 min; in the data active means activity change below about -30%; further: on the % scale 0 is the no-effect control and ±100 the full control effect
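Nucleotide hydrolysis assay: TRiC at 20–40 nM final (set by batch activity) with 10 uM ATP, 30 min at 37 °C, in presence of 76 uM compound. Detection by competitive ADP HTRF, 30 min ambient.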
Active calls of the source: *; i = inactive; u = inconclusive; x = not tested or not shown; [ ] = another dose, or the depositor's remark. Unless noted, the call rests on the fitted dose curve; in most records, active means well fitted curve in the direction sought with a large enough effect; inconclusive means small, poorly fitted or top-dose-only effect, or another doubt; inactive means no such curve, though single readings can be large; an effect the other way counts as inactive or inconclusive.

SMILES	Abeta yeast res	MmCpn inh	TDP43 rescue	aSyn rescue	FUS suppressor	CCT modulator
O=C(Cc1ccccc1)Nc1nc2ccccc2s1	7.1µM*	-2%	u	17%	i	2
Cc1ccc(S(=O)(=O)c2c(N)n(Cc3ccco3)c3nc4ccccc4nc23)cc1	i	u	10%	2%	22µM*	-1
CCOc1ccccc1/C=N/OCC(=O)NCc1ccc(F)cc1	i	1%	22µM*	2%	i	3
CC(C)(C)c1ccc(OCCC(=O)OCC(=O)NC2CCCCC2)cc1	i	-2%	35µM*	7%	i	1
Cc1ccc(Cl)cc1NC(=O)COC(=O)CC1CCCCC1	u	2%	13µM*	4%	i	0
Cc1ccc(S(=O)(=O)NC(=S)NC2CCCCC2)cc1	i	2%	16µM*	10%	i	-3
COc1cc(-c2coc3c(C(=O)NCc4ccc(OC)c(OC)c4)cccc23)ccc1O	i	x	14µM*	u	i	0
COc1ccccc1NC(=O)CSc1nnc(COc2ccc(Cl)cc2)o1	i	2%	20%	26%	i	-1
COc1ccc(CCCC(=O)NCc2ccccc2)cc1C	i	-1%	18µM*	9%	x	1
CCOc1ccccc1C1NC(c2ccc3c(c2)OCO3)=CC(c2ccccc2O)N1 (stereo not given)	x	x	x	1%	x	x
CCn1c2c(c(=O)n3ncc(C(=O)N4CCN(c5ccc(Cl)cc5)CC4)c13)CN(Cc1ccc(OC)cc1)CC2	i	x	u	x	u	x
O=C(Nc1nc(-c2ccccn2)cs1)c1cc2ccccc2o1	i	-1%	u	u	i	-1
CN1[C@@H](Cc2ccccc2)COc2cccc(N3CCSCC3)c2S1(=O)=O	x	x	x	x	i	x
Cc1ccc(C2=CC(c3ccccc3)n3ncnc3N2)cc1 (stereo not given)	i	x	13µM*	8%	i	1
N#Cc1ccc(-c2csc(NC(=O)c3ccc(N4C(=O)CCC4=O)cc3)n2)cc1	i	32µM*	0%	u	i	-1
CN1CCN(S(=O)(=O)c2ccc(Sc3nnnn3-c3ccccc3)c([N+](=O)[O-])c2)CC1	i	1%	2%	2%	i	0
O=C(CCc1ccccc1)N[C@H]1[C@H](OCc2ccccc2)CCC[C@@]12C(=O)N(Cc1ccccc1)c1ccc(-c3ccccn3)cc12	x	x	x	x	i	x
O=C(COC(=O)c1ccc2ncsc2c1)Nc1cc(Cl)ccc1F	i	-10%	14µM*	-3%	i	-1
Cc1cccn2c(=O)c3cc(C(=O)N4CCCCC4)sc3nc12	i	0%	11µM*	-1%	i	-4
Cc1ccc(C(=O)CCNc2ccc(F)c(Cl)c2)o1	i	1%	10µM*	-9%	i	-2
N/C(Cc1ccc(Cl)cc1Cl)=N\OC(=O)c1ccccc1	i	1%	u	-75%	i	1
COc1cccc(C2=CC(=O)C[C@H](c3ccc4c(c3)OCO4)C2)c1	i	-2%	18µM*	0%	i	-2
Cc1cc(S(=O)(=O)c2ccc([N+](=O)[O-])cn2)ccc1Br	i	x	1µM*	-22%	i	1
CCC(=O)Nc1ccc(Cl)cc1C(=O)c1ccc[nH]1	x	x	x	x	i	x
COc1ccc(C(=O)CN2C(=O)NC3(CCCCCC3)C2=O)cc1	i	x	-9%	8%	i	-2
SMILES	Abeta yeast res	MmCpn inh	TDP43 rescue	aSyn rescue	FUS suppressor	CCT modulator
O=C(C[n+]1ccncc1)c1cccc2ccccc12	x	x	x	2%	x	x
COC(=O)c1sc(=S)n(Cc2ccccc2)c1C	i	0%	u	2%	i	1
CCN(CC)CCCNC(=O)c1ccc2c(c1)N(Cc1c(F)cccc1Cl)C(=O)c1ccccc1S2	i	x	-13%	x	i	x
CC(=O)NC(C)(c1ccccc1)c1nc(-c2csc3ccccc23)cs1 (stereo not given)	i	x	35µM*	7%	u	1
Cc1cc(C)c(S(=O)(=O)NCC(c2ccc(N(C)C)cc2)N2CCc3ccccc32)c(C)c1 (stereo not given)	i	x	-12%[9.22 µM]	x	u	x
COc1ccc(CNC(=O)O[C@H]2CC[C@@]34CCCN3C(=O)CCC[C@H]4[C@H]2C)cc1OC	x	x	x	x	i	x
COc1ccc(C(=O)NNC(=S)NC(=O)C(C)(C)C)cc1	5.6µM*	0%	-60%	u	i	-2
CCc1ccc(NC(=O)CSc2nc3c(sc4ccccc43)c(=O)n2CCCOC(C)C)cc1	i	x	-32%	x	i	x
Cc1ccccc1CS(=O)(=O)Cc1ccc(C(=O)Nc2ccc(F)cc2)o1	x	x	x	x	i	x
CCOC(=O)c1[nH]c2ccccc2c1NC(=O)c1ccccc1OC	i	x	25µM*	x	i	x
Cc1ccc(C)c(NC(=O)CN(C)C(=O)c2ccc(-c3ccc(Cl)cc3)o2)c1	i	2%	8%	-2%	u	0
CCOc1cc(-c2cc(-c3ccc(N)cc3)nc(N)c2C#N)ccc1O	i	-5%	16µM*	-24%	i	1
COC(=O)Oc1nsnc1N1CCOCC1	i	-7%	-12%	-40%	i	-2
COc1ccccc1NC(=O)Cn1nnc(-c2ccccc2NS(=O)(=O)c2ccccc2)n1	i	0%	-20%	2%	x	3
Cc1nc2ccc(C(=O)N3CCN(C(=O)OCc4ccccc4)CC3)cc2n1C1CCCC1	x	x	x	x	i	x
OC(c1ccc(F)cc1)c1nc(-c2cccc(F)c2)cs1 (stereo not given)	i	x	11µM*	17%	i	0
COc1cc(/C=C/C(=O)OCC(=O)Nc2ccc(NC(C)=O)cc2)cc(S(=O)(=O)N2CCc3ccccc32)c1OC	i	-1%	x	7%	u	-45*
Cc1cccc(NC(=O)Cc2coc3ccc4ccccc4c23)n1	i	-2%	11µM*	-16%	i	-3
COc1ccc([C@@H]2CC(=O)c3c(O)cc(O)cc3O2)cc1O	i	1%	0%	0%	i	1
CN(C)c1ccc(/C=C/c2ccnc3cc(Cl)ccc23)cc1	x	x	x	1%	x	x
CC(C)OCc1cc(CN2CCN(c3cccc(C(F)(F)F)c3)CC2)c(O)c2ncccc12	i	x	0%	x	i	x
Cc1cccc(OCCSCc2nc3ccccc3[nH]2)c1	i	0%	6%	0%	i	1
O=C1CC(c2ccccc2)Cc2[nH]c(=O)c(-c3nc(-c4ccc(F)cc4)cs3)cc21 (stereo not given)	i	x	-2%	4%	i	x
